The values below come from PubChem BioAssay (NCATS).

Inconclusive results are not listed. Unmarked numbers belong to inactive results. Calls of active or inactive are those of the source. Calls come from the whole dose curve; as a rule, active = well fitted curve in the direction sought with a large enough effect; inconclusive = small, poorly fitted or top-dose-only effect, or another doubt; inactive = no such curve, though single readings can be large; an effect the other way counts as inactive or inconclusive.

For one experiment, the system named is HaCat. Description: Cytotoxic Profiling of Annotated Libraries Using Quantitative High-Throughput Screening (AID 1296008). Note: nearly all actives have a fitted effect of over 60% in size. Note: potency is the fitted concentration of half-maximal effect. The conditions noted are these: Five cell lines viability, CellTiter-Glo ATP luminescence, 48-72 h; max response: hits give low values. In short, it runs like this:
(§1)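 Cytotoxicity was measured as CellTiter-Glo ATP luminescence, read after 10 min at room temperature. Compound treatment of the cells lasted 48 or 72 hr at 37 degrees Celsius in a qHTS format.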

The next experiment concerns KB-3-1. Described as above. The conditions noted are these: Five cell lines viability, CellTiter-Glo ATP luminescence, 48-72 h; max response: hits give low values. In short, it runs like this: as §1
For experiment [1], the system named is NIH3T3. The description is as above. The conditions noted are these: Five cell lines viability, CellTiter-Glo ATP luminescence, 48-72 h; max response: hits give low values. In short, it runs like this: as §1
A general note: ATP-based viability assays read luminescence as a measure of living cells.

A further experiment has as its system MCC-13. Description: qHTS assay to identify novel small-molecules to repurpose for Merkel cell carcinoma treatment (AID 1296009). Note: nearly all actives have a fitted effect of over 60% in size. Conditions: MCC and control cell lines, CellTiter-Glo viability, 72 h; series mostly up to 46 µM. In short, it runs like this:
(§2)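 After compound transfer in DMSO, plates were kept 72 hr at 37 degree celsius. Luminescent ATP signal from CellTiter-Glo served as viability measure, normalized against DMSO and no-cell controls.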
(In general: In qHTS, concentration-response curves come from the screen itself.)

A further experiment has as its system MCC-26. The description is as above. The conditions noted are these: MCC and control cell lines, CellTiter-Glo viability, 72 h; series mostly up to 46 µM. In short, it runs like this:
as §2

Another experiment concerns MKL-1. Described as above. Conditions: MCC and control cell lines, CellTiter-Glo viability, 72 h; series mostly up to 46 µM. In short, it runs like this: as §2
Another experiment concerns MKL-2. The description is as above. Conditions: MCC and control cell lines, CellTiter-Glo viability, 72 h; series mostly up to 46 µM. The method, boiled down: as §2
The test system of the next experiment is UISO. The experiment is described as above. Conditions: MCC and control cell lines, CellTiter-Glo viability, 72 h; series mostly up to 46 µM. The method, boiled down: as §2
The test system of another experiment is C33A. Description: Primary qHTS to identify gynecologic anti-cancer compounds using libraries of approved drugs and bioactive compounds (AID 1345084). Note: nearly all actives have a fitted effect of over 55% in size. Conditions: Gynecologic cancer cell panel viability, ATPlite luminescence, 48 h; series mostly up to 57.5 µM. The method, boiled down: (§3)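 ATP-based viability (ATPlite), 1,000 cells/well, 16 h pre-incubation, 48 h compound at 37 C, 5% CO2, 15 min RT before read.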

A further experiment concerns CAOV3. The description is as above. Conditions: Gynecologic cancer cell panel viability, ATPlite luminescence, 48 h; series mostly up to 57.5 µM. In short, it runs like this: as §3
For a further experiment, the system named is CASKI. The description is as above. Conditions: Gynecologic cancer cell panel viability, ATPlite luminescence, 48 h; series mostly up to 57.5 µM. In short, it runs like this:
as §3

The next experiment concerns Es-2. Described as above. Conditions: Gynecologic cancer cell panel viability, ATPlite luminescence, 48 h; series mostly up to 57.5 µM. In short, it runs like this:
as §3

The next experiment relates to HeLa. Described as above. The conditions noted are these: Gynecologic cancer cell panel viability, ATPlite luminescence, 48 h; series mostly up to 57.5 µM. The method, boiled down:
as §3

The subject of a further experiment is Hek293T. The description is as above. The conditions noted are these: Gynecologic cancer cell panel viability, ATPlite luminescence, 48 h, control line for the selectivity index; series mostly up to 57.5 µM. The method, boiled down: as §3
Another experiment has as its system JEG-3. Described as above. Conditions: Gynecologic cancer cell panel viability, ATPlite luminescence, 48 h; series mostly up to 57.5 µM. The method, boiled down: as §3
The next experiment deals with OV90. The experiment is described as above. Conditions: Gynecologic cancer cell panel viability, ATPlite luminescence, 48 h; series mostly up to 57.5 µM. In short, it runs like this:
as §3

A further experiment deals with WaGa. Description: qHTS assay to identify novel small-molecules to repurpose for Merkel cell carcinoma treatment (AID 1296009). Note: nearly all actives have a fitted effect of over 60% in size. The conditions noted are these: MCC and control cell lines, CellTiter-Glo viability, 72 h; series mostly up to 46 µM. The method, boiled down: as §2
In experiment [2] the test system is NIH3T3. The experiment is described as above. The conditions noted are these: MCC and control cell lines, CellTiter-Glo viability, 72 h; at 44.8 µM (top of the series) unless noted. The method, boiled down: as §2
% is set by controls: 0 for no effect and ±100 for the full control effect.

As to `c1ccc(C(O[C@H]2CCCN(CCc3ccc4c(c3)OCO4)C2)c2ccccc2)cc1`, the max response was 0.583% in the experiment with HaCat, -8.06% with KB-3-1 and -0.771% in the experiment with NIH3T3 [1]. The Potency result with MCC-13, in the experiment on MCC-26, in the experiment on MKL-1, in the experiment with MKL-2, with UISO and in the experiment with C33A was “inactive” each time. Further, the Potency result in the experiment with CAOV3, in the experiment with CASKI, with Es-2, with HeLa, in the experiment on Hek293T and in the experiment with JEG-3 was “inactive” each time. For the same molecule, the Potency entry in the experiment on OV90 was “inactive”.

Take `OCCc1ccccc1`: the max response is -14.1% in the experiment with HaCat, -8.71% with KB-3-1 and -0.715% in the experiment on NIH3T3 [1]. In addition, the Potency result with MCC-13, with MCC-26, in the experiment with MKL-1, in the experiment with MKL-2, in the experiment on UISO and in the experiment with WaGa was “inactive” throughout. Also, the Potency result in the experiment with C33A, with CAOV3, with CASKI, in the experiment on Es-2, in the experiment with HeLa and in the experiment with Hek293T was “inactive” throughout. Also, the Potency entry in the experiment on JEG-3 was “inactive”.

For `CCN1C(=O)c2ccccc2C1Nc1ccc(OCCN2CCCCC2)cc1` (configuration not stated), the max response is -6.62% in the experiment on HaCat and -13.7% in the experiment on NIH3T3 [1]. Besides, in the experiment with KB-3-1, the outcome was inactive. Further, the Potency entry in the experiment on MCC-13, with MCC-26, with MKL-1, in the experiment with MKL-2, in the experiment with UISO and in the experiment with WaGa was “inactive” in each case. The Potency entry in the experiment on C33A, in the experiment with CAOV3, in the experiment with CASKI, in the experiment on Es-2, in the experiment with HeLa and in the experiment on Hek293T was “inactive” each time. Further, the Potency result in the experiment on JEG-3 was “inactive”.

For `CC1c2ccccc2CN1NC(=O)c1ccc(Cl)c(S(N)(=O)=O)c1` (configuration not stated), the max response is 0.897% with HaCat, 8.25% with KB-3-1 and 2.57% in the experiment with NIH3T3 [1]. For the same molecule, the Potency result with MCC-13, in the experiment with MCC-26, in the experiment with MKL-1, in the experiment on MKL-2, in the experiment with UISO and with WaGa was “inactive” throughout. Besides, the Potency result in the experiment on C33A, with CAOV3, with CASKI, with Es-2, with HeLa and with Hek293T was “inactive” throughout. Moreover, the Potency entry in the experiment on JEG-3 and in the experiment with OV90 was “inactive” throughout.

On to `CC(C)(C)C(O)/C=C/c1ccc2c(c1)OCO2` (configuration not stated), for which the max response in the experiment on HaCat is -0.175%; in the experiment on KB-3-1, -0.272%; in the experiment with NIH3T3 [1], -4.85%. Further, the Potency entry in the experiment with MCC-13, in the experiment with MCC-26, in the experiment with MKL-1, with MKL-2, with UISO and in the experiment with WaGa was “inactive” in each case. Moreover, the Potency result in the experiment on C33A, in the experiment with CAOV3, in the experiment on CASKI, in the experiment with Es-2, in the experiment on HeLa and with Hek293T was “inactive” each time. Moreover, the Potency entry with JEG-3 and in the experiment on OV90 was “inactive” in each case.

Regarding `C[C@]12CCC(=O)C=C1CC[C@@H]1[C@@H]2[C@@H](O)C[C@@]2(C)[C@H]1CC[C@]2(O)C(=O)COC(=O)CCC(=O)O`, the max response is -3.29% with HaCat and -0.87% in the experiment with KB-3-1. For the same molecule, the molecule was classed as inactive with NIH3T3 [1] and in the experiment with NIH3T3 [2]. Also, the Potency entry in the experiment on MCC-13, in the experiment on MCC-26, in the experiment with MKL-1, in the experiment with MKL-2, in the experiment on UISO and with WaGa was “inactive” in each case. The Potency result in the experiment on C33A, in the experiment on CAOV3, in the experiment on CASKI, in the experiment with Es-2, in the experiment with HeLa and with Hek293T was “inactive” each time. Also, the Potency entry with JEG-3 and with OV90 was “inactive” in each case.

As to `Nc1c(NC/C=C\COc2cc(CN3CCCCC3)ccn2)c(=O)c1=O`, the max response in the experiment on HaCat was -11%; in the experiment with NIH3T3 [1], 0.202%. In addition, the Potency in the experiment with KB-3-1 is 23.1 µM (active). Further, the Potency entry in the experiment with MCC-13, with MCC-26, in the experiment with MKL-1, in the experiment with MKL-2, with UISO and with WaGa was “inactive” each time. The Potency entry in the experiment with C33A, with CAOV3, in the experiment on CASKI, in the experiment with Es-2, with HeLa and in the experiment on Hek293T was “inactive” in each case. The Potency entry in the experiment on JEG-3 and with OV90 was “inactive” each time.
